In PubChem BioAssay AID1347142 (National Center for Advancing Translational Sciences (NCATS), 2019):
Inconclusive results are not listed. Unmarked numbers belong to inactive results. Activity calls are given as the source filed them. The call rests on the fitted dose curve; in most records, active means well fitted inhibition curve with a large enough effect; inconclusive means small, poorly fitted or top-dose-only effect; inactive means no such curve, though single readings can be large or run the other way.
Further: nearly all actives have a fitted effect of over 80% in size.
Potency means the concentration at half of the fitted maximal effect.
Wherever activity change, negative = inhibition is given: 0% is about no effect.

The compounds below were run against N-terminal Xaa-Pro-Lys N-methyltransferase 1 (Homo sapiens) (UniProt Q9BV86) (assay: qHTS Assay for Inhibitors of N-terminal methyltransferase 1 (NTMT1): ThioGlo3 Assay Confirmatory Screen, Round 1.). Details: NTMT1 SAHH-coupled ThioGlo3 fluorescence, 30 min; series mostly up to 56.8 µM; activity change, negative = inhibition: at the top concentration.
Chain of N-terminal Xaa-Pro-Lys N-methyltransferase 1 (Homo sapiens) (Q9BV86 whole entry, looked up): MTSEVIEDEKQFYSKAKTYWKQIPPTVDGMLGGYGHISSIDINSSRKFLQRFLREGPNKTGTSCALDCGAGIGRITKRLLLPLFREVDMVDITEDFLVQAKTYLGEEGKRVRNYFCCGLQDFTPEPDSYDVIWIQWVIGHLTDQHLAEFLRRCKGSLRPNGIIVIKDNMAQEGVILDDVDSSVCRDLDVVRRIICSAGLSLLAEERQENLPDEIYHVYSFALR
Description: Assay Submitter (PI): Rong Huang Ph.D, Purdue University, West Lafayette, IN 47907 The N-terminal methytransferase 1 is the first methyltransferase that methylates protein alpha-N-amines and plays an important role in regulating cell mitosis, chromatin interactions and DNA repair. It is observed to be over-expressed in various cancer patient tissues like malignant melanoma and colorectal cancer tissues. Knockdown of NTMT1 in cancer cells causes cell mitotic defects and enhances sensitivity to DNA damaging chemotherapeutics. […] These critical cellular processes in which NTMT1 is implicated, coupled with emerging links to cellular dysfunction, strengthen the inference that NTMT1 is a compelling novel anticancer target. Progress have been made in understanding the molecular properties of NTMT1 and the biological consequences of protein alpha-N-terminal methylation, but there are no specific small molecule probes available for NTMT1 to fully characterize its MTase activity. To address this unmet need, a panel of assay is created and established to enable quantitative high-throughput screening (qHTS) for novel, potent, and selective small molecule NTMT1 inhibitors. Two orthogonal qHTS that use different reagents (ThioGlo vs. MTaseGlo) are developed for primary robotic screening against the NCATS chemical library of more than 400,000 small molecules. Identified inhibitors are reacquired, validated, and further characterized. […] Early Translation Branch (ETB) National Center for Advancing Translational Sciences (NCATS) National Institute of Health (NIH)
Materials: NTMT1 enzyme, substrate SPKRIA, control peptide RCC1-6 is provided by the Huang laboratory. ThioGlo3 Assay: In brief, 125nM NTMT1 enzyme was dispensed into a 1536-well assay plate with Aurora Discovery BioRAPTR Flying Reagent Dispenser (FRD, Beckton-Dickenson). Compounds (at various concentration) or 1uM RCC1-6 (SPKRIA) control were transferred to the assay plate using the Kalypsys 1536-pintool apparatus. After 1 min of room temperature incubation, 1uL of substrate (100uM SAM, 10uM SAHH, 15uM ThioGlo3) was added to the wells bringing the final assay volume to 4uL. Initial (background) fluorescence readout (EX: 340nm, EM: 450nm) was then detected using the PerkinElmer ViewLux microplate imager and a final fluorescence readout was taken after 30 min of room temperature incubation. The data was normalized to the background fluorescence.
COc1cc2c(NC3CCN(C(C)C)CC3)nc(N3CCCN(C)CC3)nc2cc1OCCOCCN1CCCC1 was tested, and the Potency was 27.1 µM (active).
With N#Cc1ccc(COC[C@H]2O[C@@H](n3c(NCc4ccc(Cl)c(Cl)c4)nc4c(N)ncnc43)[C@@H](O)[C@@H]2O)cc1 the “activity change, negative = inhibition” value was -10.4%.
Nc1nc2c(ncn2[C@@H]2O[C@H](CO)[C@@H](O)[C@H]2O)c(=O)[nH]1 was tested, and the “activity change, negative = inhibition” value was 10.9%.
For COc1cc2nc(N3CCCN(C)CC3)nc(N(C)C)c2cc1OC, the “activity change, negative = inhibition” value was -26.6%.
With CCNC(=O)[C@H]1O[C@H](n2cnc3c(N)nc(NCCc4ccc(CCC(=O)O)cc4)nc32)[C@@H](O)[C@@H]1O the “activity change, negative = inhibition” value was -29.2%.
For Nc1nc2c([nH]c(=O)n2[C@@H]2O[C@H](CO)[C@@H](O)[C@H]2O)c(=O)[nH]1, the activity change, negative = inhibition was 16.6% [at 6.3 µM].
In the case of NC[C@H]1O[C@@H](n2cnc3c(N)ncnc32)[C@H](O)[C@@H]1O, the “activity change, negative = inhibition” value was 0.444%.
COc1cc2nc(N3CCN(C)CC3)nc(NCCCN(C)C)c2cc1OC was tested, and the Potency was 27.1 µM (active).
Nc1ncnc2c1ncn2[C@H]1O[C@@H](CO)[C@@H](O)[C@H]1N was tested, and the “activity change, negative = inhibition” value was -7.61%.
Nc1ncnc2c1ncn2[C@@H]1O[C@H](C(=O)NC2CC2)[C@@H](O)[C@H]1O was tested, and the “activity change, negative = inhibition” value was 2.31%.
For COc1cc2c(NC3CCN(C(C)C)CC3)nc(N3CCCN(C4CCCCC4)CC3)nc2cc1OCCCN1CCCC1, the Potency was 24.1 µM (active).
With COc1cc2c(NC3CCN(C)CC3)nc(N3CCCN(C)CC3)nc2cc1O the Potency was 24.1 µM (active).
In the case of COc1cc2c(NC3CCN(C4CCCCC4)CC3)nc(N3CCCN(C(C)C)CC3)nc2cc1OCCCN1CCCCC1, the Potency was 24.1 µM (active).
For COc1cc2nc(N3CCCN(C)CC3)nc(NC3CCNCC3)c2cc1OC, the Potency was 21.5 µM (active).
In the case of COC1C(O)C(CO)OC1n1cnc2c(NC3CCCCC3)ncnc21 (stereo not given), the “activity change, negative = inhibition” value was 14.5%.
With NC(=S)c1ccc[n+]([C@@H]2O[C@@H](COP(=O)([O-])OP(=O)(O)OC[C@H]3O[C@@H](n4cnc5c(N)ncnc54)[C@H](OP(=O)(O)O)[C@@H]3O)C(O)C2O)c1 (stereo not given in full) the “activity change, negative = inhibition” value was 9.18%.
For COc1cc2nc(N3CC[C@H](N(C)C)C3)nc(NC3CC3)c2cc1OC, the “activity change, negative = inhibition” value was 15.8%.
With COc1cc2c(NC3CCN(C)CC3)nc(N3CCCN(C)CC3)nc2cc1OCCCCCCN(C)C the Potency was 24.1 µM (active).
COc1cc2c(NC3CCN(C(C)C)CC3)nc(N3CCC(F)(F)CC3)nc2cc1OCCCN1CCCC1 was tested, and the Potency was 24.1 µM (active).
For COc1cc2c(NC3CCN(C)CC3)nc(N3CCN(C)CC3)nc2cc1OCCOCCN(C)C, the Potency was 21.5 µM (active).
With Nc1ncnc2c1ncn2[C@@H]1O[C@H](C[C@@H](N)CC[C@H](N)C(=O)O)[C@@H](O)[C@H]1O the “activity change, negative = inhibition” value was 9.35%.
For Nc1ncnc2c1ncn2C1CC(O)C(CO)O1 (stereo not given), the “activity change, negative = inhibition” value was -15.5%.
With CNc1ncnc2c1ncn2[C@@H]1O[C@H](CO)C(O)[C@H]1O (stereo not given in full) the “activity change, negative = inhibition” value was 7.24%.
COc1cc2c(NC3CCN(C)CC3)nc(N3CCCCC3)nc2cc1OCCOCCN1CCCC1 was tested, and the Potency was 27.1 µM (active).
For Nc1ncnc2c1ncn2C1O[C@H](COP(=O)(O)O)[C@@H](O)[C@H]1O (stereo not given in full), the “activity change, negative = inhibition” value was -14.8%.
In the case of CCNc1nc(N2CCCN(C)CC2)nc2cc(OC)c(OC)cc12, the Potency was 34.1 µM (active).
For COc1cc2nc(N3CCN(C)CC3)nc(NCCN(C)C)c2cc1OC, the Potency was 24.1 µM (active).
In the case of COc1cc2c(NC3CCN(C)CC3)nc(N3CCCN(C)CC3)nc2cc1OCCOCCN(C)C, the Potency was 24.1 µM (active).
For COc1cc2c(NC3CCN(C(C)C)CC3)nc(N3CCCCC3)nc2cc1OCCOCCN(C)C, the Potency was 27.1 µM (active).
COc1cc2c(NC3CCN(C(C)C)CC3)nc(N3CCCN(C(C)C)CC3)nc2cc1OCCCN1CCCCC1 was tested, and the Potency was 24.1 µM (active).
Nc1ncnc2c1ncn2[C@H]1O[C@@H](CSCC[C@@H](N)C(=O)O)[C@H](O)[C@@H]1O was tested, and the “activity change, negative = inhibition” value was 1900%.
In the case of Nc1nc(Cl)nc2c1ncn2[C@@H]1O[C@H](CO)C(O)[C@H]1O (stereo not given in full), the “activity change, negative = inhibition” value was -5.53%.
CCCCC#Cc1nc(NC)c2ncn([C@@H]3O[C@H](CO)[C@@H](O)C3O)c2n1 (stereo not given in full) was tested, and the Potency was 8.57 µM (active).
For NC(=O)c1ccc[n+]([C@@H]2O[C@H](COP(=O)([O-])OP(=O)(O)OC[C@H]3O[C@@H](n4cnc5c(N)ncnc54)[C@H](O)[C@@H]3O)[C@@H](O)[C@H]2O)c1, the “activity change, negative = inhibition” value was -14.9% [at 18.9 µM].
For Nc1ncnc2c1ncn2[C@H]1C[C@H](O)[C@@H](CO)O1, the “activity change, negative = inhibition” value was -5.23%.
In the case of COc1cc2nc(N3CCOCC3)nc(NC(C)C)c2cc1OC, the Potency was 24.1 µM (active).
For CCC(CC)n1ccc2c(C(=O)NCc3c(C)cc(C)[nH]c3=O)cc(C#N)cc21, the Potency was 15.2 µM (active).
With COc1cc2nc(N3CCN(C)CC3)nc(NC3CCN(C)CC3)c2cc1OC the Potency was 24.1 µM (active).
For Nc1ncnc2c1ncn2[C@H]1O[C@H](CO)[C@@H](O)[C@@H]1O, the “activity change, negative = inhibition” value was -3.26%.
With C/C(=C\CNc1ncnc2c1ncn2[C@@H]1O[C@@H](CO)[C@@H](O)[C@H]1O)CO the “activity change, negative = inhibition” value was -23.4%.
